Reference: PubChem BioAssay (NCI)
This is part of a sample that, as a whole, favours compounds with a hit. Of some 79,000 tested, about 15% had one in any assay. Cut-off read from the data, not from the text of the source: active = growth inhibition above about 70%; inactive = the rest.

What was measured:
[1] = NCI Yeast Anticancer Drug Screen. Data for the rad50 strain (AID 155);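 note: 0% = growth of vehicle-only cultures of the same strain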; conditions: S. cerevisiae rad50 strain growth inhibition; at 50.0 µM; hits give high values
Method in brief: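 Inhibition values express reduced yeast growth in compound-treated cultures relative to vehicle-treated controls.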

[2] = NCI Yeast Anticancer Drug Screen. Data for the mec2-1 strain (AID 157); conditions: S. cerevisiae mec2-1 strain, at 50.0 µM, hits give high values
Method in brief: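 Compounds were applied to mec2-1 yeast cells. Their growth was then compared with that of vehicle-treated cultures to give growth inhibition.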

[3] = NCI Yeast Anticancer Drug Screen. Data for the sgs1 mgt1 strain (AID 161);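 note: 0% = growth of cultures given vehicle only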; conditions: S. cerevisiae sgs1 mgt1 strain, at 50.0 µM, hits give high values
Method in brief: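 Percent growth inhibition was derived by comparing compound-exposed mutant yeast with vehicle-exposed cultures. The strain carries alterations in DNA damage repair.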

[4] = NCI Yeast Anticancer Drug Screen. Data for the cln2 rad14 strain (AID 165);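 note: 0% = growth equal to vehicle treated cultures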; conditions: S. cerevisiae cln2 rad14 strain, at 50.0 µM, hits give high values
Method in brief: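 Strain: cln2 rad14 yeast, altered in cell cycle control and DNA damage repair. Read-out: growth inhibition vs vehicle.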

[5] = NCI Yeast Anticancer Drug Screen. Data for the bub3 strain (AID 167); conditions: S. cerevisiae bub3 mutant strain, at 50.0 µM, hits give high values
Method in brief: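 Steps: expose the mutant yeast strain to compound; grow alongside vehicle-treated cultures; measure growth; express inhibition against the vehicle cultures.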

[6] = NCI Yeast Anticancer Drug Screen. Data for the mlh1 rad18 strain (AID 175); conditions: S. cerevisiae mlh1 rad18 strain growth inhibition; at 50.0 µM; hits give high values
Method in brief: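 A repair-deficient yeast strain is exposed to test compound, and growth is scored relative to vehicle-treated controls.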

Measured: growth inhibition

Cc1ccc(S(=O)(=O)OCC2CC=CCC2COS(=O)(=O)c2ccc(C)cc2)cc1 (centres undefined)
inactive: [1] 5.4% | [2] -8.2% | [3] -9.75% | [4] -15.2% | [5] 6% | [6] 28.8%

COc1cc2c(cc1OC)[C@H]1C(COC(=O)Nc3ccccc3)CN1CC2 (some centres undefined)
inactive: [1] -28.9% | [2] -0.7% | [3] -42.7% | [4] -9.75% | [5] -30.6% | [6] -49.1%

Cc1ccccc1SCC(N)=O
inactive: [1] 6.55% | [2] 9.1% | [3] -0.85% | [4] -12.1% | [5] 5.35% | [6] -0.7%

CCC(N)(C(=O)O)C(C)C (centres undefined)
inactive: [1] -25.7% | [2] -8.65% | [3] -12.1% | [4] -0.45% | [5] 8.4% | [6] -3.75%

Cc1ccccc1C(=O)OC1CCCC1
inactive: [1] 13.1% | [2] -1.45% | [3] 2.95% | [4] -19.4% | [5] 8.1% | [6] 0.5%

CCOC(=O)[C@H]1CS[C@]2(c3ccco3)CC(=O)N12
inactive: [1] 14.4% | [2] 8.1% | [3] -12.6% | [4] -36.2% | [5] 1.6% | [6] 44.1%

O=C1OC(=O)C2C1C1CCC2C1(c1ccccc1)c1ccccc1 (centres undefined)
inactive: [1] 22.5% | [2] -0.95% | [3] 31.4% | [4] -4.7% | [5] -0.05% | [6] -2.85%

C=CCSc1nc2c(=O)n(C)c(=O)n(C)c2n1C
inactive: [1] -11.3% | [2] -3.55% | [3] -6.85% | [4] -27.3% | [5] -6.8% | [6] 7.15%

CCOCCOCCOC(=O)C(C)O (centres undefined)
inactive: [1] 14.7% | [2] 7.1% | [3] 2.25% | [4] 6.55% | [5] -18.6% | [6] -3.4%

O=C(/C=C/c1ccc(Cl)cc1)c1ccncc1
inactive: [1] 33.5% | [2] 0% | [3] 11.6% | [4] 18% | [5] 16.1% | [6] 33.9%

CCCn1c(=O)n(C)c(=O)c2c1ncn2C
inactive: [1] -5.15% | [2] -2.25% | [3] 13.2% | [4] -28.1% | [5] 4.1% | [6] 13.5%

CC1([C@H]2CC[C@H]3[C@@H]4CC[C@H]5OC(=O)CC[C@]5(C)[C@H]4CC[C@]23C)SCCS1
inactive: [1] 20.7% | [2] -19% | [3] 12.5% | [4] 8.6% | [5] 8.55% | [6] 14.8%

CCOc1ccc(NS(=O)(=O)c2ccc(F)cc2)cc1
inactive: [1] -27.4% | [2] -21.3% | [3] -26.9% | [4] -6.2% | [5] -24.1% | [6] 3.05%

CCC1(c2ccccc2)SCC(=O)NC1=O (centres undefined)
inactive: [1] 21.1% | [2] 4.5% | [3] 12.8% | [4] 10.8% | [5] 18.4% | [6] 6.95%

Cc1ccc(C)c(CNC(=O)C2CCCCC2C(=O)O)c1 (centres undefined)
inactive: [1] 9.3% | [2] 33.6% | [3] 37.2% | [4] -0.6% | [5] 34.6% | [6] -3.2%

COc1ccc(CC(N)C(=O)N(C)C2C(CO)OC(n3cnc4c(N(C)C)ncnc43)C2O)cc1 (centres undefined)
inactive: [1] 5.3% | [2] -10.8% | [3] -8.7% | [4] -25.7% | [5] 2.3% | [6] -7.45%

CC1OC(OC23C(=O)CC(C)(O)CC2(O)C=CC2=C3C(=O)c3ccc(C4CC(OC5CCC(OC6CC(O)C(O)C(C)O6)C(C)O5)C(O)C(C)O4)c(O)c3C2=O)CCC1O (centres undefined)
inactive: [1] 1.4% | [2] -7.95% | [3] 5.75% | [4] -0.5% | [5] -0.25% | [6] 18.1%

Cc1noc(-c2ccccc2)c1N=Nc1ccccc1
inactive: [1] 11.6% | [2] 12.1% | [3] 28.1% | [4] -34.2% | [5] 45.1% | [6] 28.5%

CN(C)c1ccc(C=C2C(=O)OC(C)(C)OC2=O)cc1Br
inactive: [1] 1.55% | [2] -13.8% | [3] -4.1% | [4] 32% | [5] -17.6% | [6] 10.7%

CN1C/C(=C\c2ccc(C(=O)O)cc2)C(=O)/C(=C/c2ccc(C(=O)O)cc2)C1
inactive: [1] 33.3% | [2] 5.35% | [3] 28.1% | [4] 20.9% | [5] -5% | [6] 19.7%

COC(=O)C1=C(O)/C(=C\c2ccccc2)NC1=O
inactive: [1] 9.35% | [2] -11.3% | [3] -12.9% | [4] -40.4% | [5] -17.8% | [6] -5.7%

O=C(O)c1sccc1Cc1ccsc1
inactive: [1] -6.85% | [2] -10.8% | [3] -8.65% | [4] -27.6% | [5] -25.9% | [6] 5%

Cc1ccc(S(=O)(=O)N/N=C/c2oc(-c3ccncc3)c(-c3ccncc3)c2[N+](=O)[O-])cc1
inactive: [1] -1.15% | [2] 10.8% | [3] 17.4% | [4] 27.8% | [5] -11.5% | [6] 17.1%

O=C(O)C(c1ccc(-c2ccccc2)cc1)C1CCCCC1 (centres undefined)
inactive: [1] 47.9% | [2] 26.4% | [3] 50.2% | [4] 3.35% | [5] 45% | [6] 40.5%

O=C1c2ccccc2C(=O)C1(c1ccccn1)[N+](=O)[O-]
inactive: [1] 5.55% | [2] 1.45% | [3] -0.2% | [4] 2% | [5] 13.6% | [6] 3.95%

O=c1c(O)c(O)c1=O
inactive: [1] 1.3% | [2] -7% | [3] 0.8% | [4] 0.7% | [5] 9.3% | [6] -15.5%

COC(=O)c1cocc1C(=O)OC
inactive: [1] -13.9% | [2] -7.25% | [3] -3.75% | [4] -2.8% | [5] -15.3% | [6] -15.9%

CN(C)CC(C)(C)C(=O)c1ccc(F)cc1
inactive: [1] 5.35% | [2] 5.8% | [3] -0.1% | [4] 3.55% | [5] 1.7% | [6] 12.3%

Cc1c(C)n(S(=O)(=O)c2ccccc2)c2ccccc12
inactive: [1] 20.6% | [2] 10.4% | [3] 21.4% | [4] 27.9% | [5] 13.2% | [6] 27.4%

CCCCSCc1nc2nc(Cl)c(Cl)nc2[nH]1
inactive: [1] -18.1% | [2] -37.2% | [3] -23.9% | [4] 1.15% | [5] -44.8% | [6] -9.25%

CCOC(=O)CC1CC(CN)(C(=O)OCC)CO1 (centres undefined)
inactive: [1] -21.6% | [2] 12.2% | [3] -6.9% | [4] 3.65% | [5] -0.4% | [6] -22.9%

CC(/C=N/Nc1ccccc1)=N\N=c1/scc(-c2ccc(Cl)cc2)n1-c1ccc(Cl)cc1
inactive: [1] 22.4% | [2] 4.65% | [3] 13.9% | [4] -0.2% | [5] 11.1% | [6] 27.9%

COc1cc(NCc2c(O)ccc3ccccc23)c2ncccc2c1
inactive: [1] 46.1% | [2] 28.1% | [3] 13.1% | [4] -11.2% | [5] 7.75% | [6] 62.8%

O=C(CC1=NC2NN(c3ccccc3)C(=O)C2=C1CC(=O)c1ccc([N+](=O)[O-])cc1)c1ccc([N+](=O)[O-])cc1 (centres undefined)
inactive: [1] 42.1% | [2] -11.4% | [3] 3.4% | [4] 2.7% | [5] 19.9% | [6] 32%

CC(=O)NC1CCCC(CC2CCCCC2)C1 (centres undefined)
inactive: [1] 18.4% | [2] 0.45% | [3] -7.8% | [4] -56% | [5] 17.6% | [6] -14.9%

CS(=O)(=O)OCC1C2CCC(CC2)C1COS(C)(=O)=O (centres undefined)
inactive: [1] 4.5% | [2] 17.3% | [3] 10.2% | [4] -15.8% | [5] -13.2% | [6] -11.5%

O=CC(CO)CC(C=O)n1cnc2c(=O)[nH]cnc21 (centres undefined)
inactive: [1] -11.2% | [2] -16.1% | [3] -15.2% | [4] 2.55% | [5] -9.45% | [6] 1.95%

CC(=O)C1=C(C)C2CC3(C)CC(C2(C)C1)C3(C)C (centres undefined)
inactive: [1] 8.45% | [2] -17.1% | [3] -0.95% | [4] 10.6% | [5] -9.75% | [6] -6%

CCOC(=O)/C(OC(C)=O)=C1/C=C(C(=O)c2ccccc2)CCC1
inactive: [1] 7.8% | [2] 25.2% | [3] 11.9% | [4] -4.1% | [5] 27.1% | [6] 7.4%
